Here are results for four compounds from PubChem BioAssay (Tox21).

Unmarked numbers belong to inactive results. Results filed as inconclusive are left out. The source made the active and inactive calls. Calls come from the whole dose curve; as a rule, active = well fitted curve in the direction sought with a large enough effect in the repeat runs; inconclusive = weak or mixed curves; inactive = no such curve, though single readings can be large; an effect the other way counts as inactive or inconclusive.
% is set by controls: 0 for no effect and ±100 for the full control effect.

One test in a line: qHTS assay to test for compound auto fluorescence at 460 nm (blue) in HEK293 cell free culture (AID 720681). As to conditions: cell-free medium, autofluorescence 405/460 nm (blue); series mostly up to 46 µM; fluorescence, % of fluorescent control: at the top concentration. The gist of the method:
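Blue fluorescence (Ex 405/Em 460 nm, triamterene-equivalent) was read immediately after pin transfer of compound or DMSO into medium (DMEM, 10% FBS) without cells.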
Take `c1ccc(C2(c3ccccc3)CC2C2=NCCN2)cc1` (stereo not given): the “fluorescence, % of fluorescent control” value is -0.0661%.

For the compound `CCCCCN(C)CCC(O)(P(=O)(O)O)P(=O)(O)O`, the “fluorescence, % of fluorescent control” value was -0.0011%.

Turning to `O=P(O)(O)C(Cl)(Cl)P(=O)(O)O`, the “fluorescence, % of fluorescent control” value is -0.05%.

The next test is described as follows: qHTS assay to test for compound auto fluorescence at 535 nm (green) in HEK293 cell free culture (AID 720682). As to conditions: cell-free medium, green autofluorescence 485/535 nm; series mostly up to 46 µM; activity change: at the top concentration. The gist of the method:
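Green-channel intensity (Ex/Em 485/535 nm) was recorded from compound-treated wells containing only DMEM with 10% FBS. Fluorescein provided the equivalency standard.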
Turning to `C[C@]12N[C@H](Cc3ccccc31)c1ccccc12`, the Potency entry was “inactive”.

`c1ccc(C2(c3ccccc3)CC2C2=NCCN2)cc1` (stereo not given): the “activity change” value was -0.0173%.

As for `CCCCCN(C)CCC(O)(P(=O)(O)O)P(=O)(O)O`, the “activity change” value was -0.0838%.

Take `O=P(O)(O)C(Cl)(Cl)P(=O)(O)O`: the “activity change” value was 0.0076%.

The next test in a line: qHTS assay to test for compound auto fluorescence at 590 nm (red) in HEK293 cell free culture (AID 720683). As to conditions: cell-free medium autofluorescence, Ex540/Em590 red; series mostly up to 46 µM; fluorescence, % of fluorescent control: at the top concentration. In a few lines:
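Red-channel autofluorescence of compounds in culture medium (DMEM, 10% FBS), no cells, measured at 540/590 nm. Rose Bengal sodium is the reference fluorophore for equivalence.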
For the compound `C[C@]12N[C@H](Cc3ccccc31)c1ccccc12`, the result was inactive.

Turning to `c1ccc(C2(c3ccccc3)CC2C2=NCCN2)cc1` (stereo not given), the “fluorescence, % of fluorescent control” value is -0.214%.

For the compound `CCCCCN(C)CCC(O)(P(=O)(O)O)P(=O)(O)O`, the “fluorescence, % of fluorescent control” value is -0.485%.

For `O=P(O)(O)C(Cl)(Cl)P(=O)(O)O`, the “fluorescence, % of fluorescent control” value was 0.469%.

A further test in a line: qHTS assay to test for compound auto fluorescence at 460 nm (blue) in HepG2 cell free culture (AID 720685). As to conditions: Cell-free culture medium, blue autofluorescence 405/460 nm; series mostly up to 46 µM; fluorescence, % of fluorescent control: at the top concentration. The gist of the method: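 Cell-free plates of MEM plus 10% FBS received 23 nL compound or DMSO vehicle; blue-channel (405/460 nm) intensity scored against triamterene as reference fluorophore.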
For orientation: qHTS replaces the single test concentration by a dilution series.
With `C[C@]12N[C@H](Cc3ccccc31)c1ccccc12`, the Potency entry was “inactive”.

Take `c1ccc(C2(c3ccccc3)CC2C2=NCCN2)cc1` (stereo not given): the “fluorescence, % of fluorescent control” value is 0.0056%.

For `CCCCCN(C)CCC(O)(P(=O)(O)O)P(=O)(O)O`, the “fluorescence, % of fluorescent control” value was -0.146%.

In the case of `O=P(O)(O)C(Cl)(Cl)P(=O)(O)O`, the “fluorescence, % of fluorescent control” value was 0.0183%.

Another test is described as follows: qHTS assay to test for compound auto fluorescence at 535 nm (green) in HepG2 cell free culture (AID 720686). As to conditions: Cell-free medium, green autofluorescence 485/535 nm; series mostly up to 46 µM; fluorescence, % of fluorescein control: at the top concentration.
In the case of `c1ccc(C2(c3ccccc3)CC2C2=NCCN2)cc1` (stereo not given), the “fluorescence, % of fluorescein control” value is -0.0005%.

On to `CCCCCN(C)CCC(O)(P(=O)(O)O)P(=O)(O)O`, for which the “fluorescence, % of fluorescein control” value is -0.114%.

Turning to `O=P(O)(O)C(Cl)(Cl)P(=O)(O)O`, the “fluorescence, % of fluorescein control” value is 0.0022%.

A short description of another test: qHTS assay to test for compound auto fluorescence at 460 nm (blue) in HepG2 cells (AID 720687). As to conditions: autofluorescence 405/460 nm, 1 h; series mostly up to 46 µM; fluorescence, % of fluorescent control: at the top concentration. In a few lines:
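Blue-channel autofluorescence (Ex/Em 405/460 nm, triamterene-equivalent) was measured after 1 hr compound exposure at 37 C, 5% CO2. Cells were HepG2, plated overnight at 37 C in MEM plus 10% FBS.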
Turning to `C[C@]12N[C@H](Cc3ccccc31)c1ccccc12`, the Potency entry is “inactive”.

As to `c1ccc(C2(c3ccccc3)CC2C2=NCCN2)cc1` (stereo not given), the “fluorescence, % of fluorescent control” value was -0.172%.

In the case of `CCCCCN(C)CCC(O)(P(=O)(O)O)P(=O)(O)O`, the “fluorescence, % of fluorescent control” value was -0.136%.

For the compound `O=P(O)(O)C(Cl)(Cl)P(=O)(O)O`, the “fluorescence, % of fluorescent control” value was -0.0212%.

A short description of a further test: qHTS assay to identify small molecule antagonists of the glucocorticoid receptor (GR) signaling pathway - cell viability counter screen (AID 720693). Note: nearly all actives have a fitted effect of over 55% in size. The note with it: GR-bla HeLa viability, CellTiter-Glo luminescence, 18 h, with 5 nM dexamethasone present; series mostly up to 58.5 µM; viability change, negative = cytotoxic: at the top concentration.
For the compound `C[C@]12N[C@H](Cc3ccccc31)c1ccccc12`, the Potency entry is “inactive”.

As for `c1ccc(C2(c3ccccc3)CC2C2=NCCN2)cc1` (stereo not given), the “viability change, negative = cytotoxic” value is -5.06%.

Turning to `CCCCCN(C)CCC(O)(P(=O)(O)O)P(=O)(O)O`, the “viability change, negative = cytotoxic” value is -0.0535%.

Regarding `O=P(O)(O)C(Cl)(Cl)P(=O)(O)O`, the “viability change, negative = cytotoxic” value was -5.47%.

The next test is described as follows: qHTS assay for identifying genotoxic compounds that show differential cytotoxicity against isogenic chicken DT40 cell lines with known DNA damage response pathways - Rev3 mutant cell line (AID 743014). Note: nearly all actives have a fitted effect of over 55% in size. As to conditions: chicken DT40 Rev3-/- viability, CellTiter-Glo, 40 h; series mostly up to 68.4 µM; activity, negative = cytotoxicity: at the top concentration.
`C[C@]12N[C@H](Cc3ccccc31)c1ccccc12`: the Potency result is “inactive”.

In the case of `c1ccc(C2(c3ccccc3)CC2C2=NCCN2)cc1` (stereo not given), the “activity, negative = cytotoxicity” value was 14.6%.

`CCCCCN(C)CCC(O)(P(=O)(O)O)P(=O)(O)O`: the “activity, negative = cytotoxicity” value is 14.9%.

The next test in a line: qHTS assay for identifying genotoxic compounds that show differential cytotoxicity against isogenic chicken DT40 cell lines with known DNA damage response pathways - Rad54/Ku70 mutant cell line (AID 743015). Note: nearly all actives have a fitted effect of over 60% in size. As to conditions: DT40 Rad54/Ku70 mutant viability, CellTiter-Glo, 40 h; series mostly up to 66.8 µM; activity change, negative = cytotoxicity: at the top concentration.
In the case of `C[C@]12N[C@H](Cc3ccccc31)c1ccccc12`, the Potency entry is “inactive”.

Take `c1ccc(C2(c3ccccc3)CC2C2=NCCN2)cc1` (stereo not given): the “activity change, negative = cytotoxicity” value was -4.21%.

For `CCCCCN(C)CCC(O)(P(=O)(O)O)P(=O)(O)O`, the “activity change, negative = cytotoxicity” value is 4.97%.

A short description of another test: qHTS assay to identify small molecule antagonists of the androgen receptor (AR) signaling pathway - cell viability counter screen (AID 743033; note: nearly all actives have a fitted effect of over 45% in size). The note with it: AR-bla HEK293 viability, CellTiter-Glo luminescence, 16 h; series mostly up to 58.5 µM; activity change, negative = cytotoxicity: at the top concentration.
With `C[C@]12N[C@H](Cc3ccccc31)c1ccccc12`, the Potency result is “inactive”.

As for `c1ccc(C2(c3ccccc3)CC2C2=NCCN2)cc1` (stereo not given), the “activity change, negative = cytotoxicity” value was -0.301%.

As for `CCCCCN(C)CCC(O)(P(=O)(O)O)P(=O)(O)O`, the “activity change, negative = cytotoxicity” value is -0.172%.
